Our source for the binding signal values is PMC7862700, “An all-to-all approach to the identification of sequence-specific readers for epigenetic DNA modifications on cytosine”.

Common to all, as to assay: DAPPL (digital affinity profiling via proximity ligation, sequencing); 10 mM Tris-HCl pH 7.5, 50 mM NaCl, 1 mM DTT, 4% glycerol, room temperature, 30 min; GST-TFs on glutathione beads, 16-mer random dsDNA library, 0.1% formaldehyde crosslink after washing; high values mean tight binding
Assay [1] has as its target T1, FLI1 (Homo sapiens, UniProt Q01543 1-452).
T1 sequence: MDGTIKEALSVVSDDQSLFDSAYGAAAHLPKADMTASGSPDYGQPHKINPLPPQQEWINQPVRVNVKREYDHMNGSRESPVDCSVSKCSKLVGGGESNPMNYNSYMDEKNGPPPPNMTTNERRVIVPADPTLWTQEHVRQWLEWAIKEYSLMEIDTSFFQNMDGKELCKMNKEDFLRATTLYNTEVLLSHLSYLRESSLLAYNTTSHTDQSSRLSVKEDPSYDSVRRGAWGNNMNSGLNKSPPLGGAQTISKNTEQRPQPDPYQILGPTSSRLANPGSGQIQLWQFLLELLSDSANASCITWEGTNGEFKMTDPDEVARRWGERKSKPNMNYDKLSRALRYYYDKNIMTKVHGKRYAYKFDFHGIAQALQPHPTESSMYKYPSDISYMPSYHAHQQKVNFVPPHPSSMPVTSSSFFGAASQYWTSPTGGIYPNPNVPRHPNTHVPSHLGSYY
The conditions noted are these: protein: recombinant; tags: N-terminal GST; dsDNA, one strand shown. The gist of the method:
(§1)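 Binding signal is defined as a hexamer's read frequency for one factor over its frequency for the tag-only sample. To obtain reads, GST-fused human transcription factors were expressed in yeast, captured on glutathione beads, barcoded with DNA and pooled with that sample. Pools met 200 nmole of a 16-mer random double-stranded DNA library in Tris/NaCl/DTT/glycerol buffer for 30 min at room temperature before washing, 0.1% formaldehyde crosslinking, proximity ligation (BsaI/T4 ligase, 1 h, 37 °C), PCR and Illumina NextSeq500 sequencing.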

For assay [2], the target named is T2, ELK1 (Homo sapiens, UniProt P19419 1-428).
T2 sequence: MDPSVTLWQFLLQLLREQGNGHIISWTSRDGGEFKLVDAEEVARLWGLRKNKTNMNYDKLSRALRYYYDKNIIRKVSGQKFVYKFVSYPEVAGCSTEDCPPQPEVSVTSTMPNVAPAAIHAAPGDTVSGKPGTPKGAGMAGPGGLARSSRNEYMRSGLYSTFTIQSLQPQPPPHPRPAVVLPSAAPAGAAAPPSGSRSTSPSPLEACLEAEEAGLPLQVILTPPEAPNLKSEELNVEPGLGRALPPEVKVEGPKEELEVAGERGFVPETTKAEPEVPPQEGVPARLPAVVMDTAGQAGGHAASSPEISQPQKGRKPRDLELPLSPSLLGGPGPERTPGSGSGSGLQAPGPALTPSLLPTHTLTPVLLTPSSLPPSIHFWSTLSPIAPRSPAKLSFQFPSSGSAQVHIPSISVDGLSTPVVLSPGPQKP
The conditions noted are these: protein: recombinant; tags: N-terminal GST; dsDNA, one strand shown. Summed up:
as §1

The target of assay [3] is T3, GABPA (Homo sapiens, UniProt Q06546 1-454).
T3 sequence: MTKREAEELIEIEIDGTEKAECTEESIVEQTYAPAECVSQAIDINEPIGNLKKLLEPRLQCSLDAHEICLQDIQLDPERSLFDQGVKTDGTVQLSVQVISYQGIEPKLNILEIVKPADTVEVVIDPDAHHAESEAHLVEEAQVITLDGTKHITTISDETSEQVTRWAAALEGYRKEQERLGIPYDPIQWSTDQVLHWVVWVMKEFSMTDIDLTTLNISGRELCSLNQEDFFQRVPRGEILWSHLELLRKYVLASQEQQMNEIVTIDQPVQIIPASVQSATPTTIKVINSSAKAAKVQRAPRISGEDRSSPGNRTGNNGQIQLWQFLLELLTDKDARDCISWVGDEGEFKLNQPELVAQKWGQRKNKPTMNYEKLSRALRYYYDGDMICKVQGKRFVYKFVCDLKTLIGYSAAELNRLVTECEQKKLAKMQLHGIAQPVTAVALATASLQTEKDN
Conditions: protein: recombinant; tags: N-terminal GST; dsDNA, one strand shown. Summed up:
as §1

Assay [4] concerns the target T4, ERG (Homo sapiens, UniProt P11308 1-479).
T4 sequence: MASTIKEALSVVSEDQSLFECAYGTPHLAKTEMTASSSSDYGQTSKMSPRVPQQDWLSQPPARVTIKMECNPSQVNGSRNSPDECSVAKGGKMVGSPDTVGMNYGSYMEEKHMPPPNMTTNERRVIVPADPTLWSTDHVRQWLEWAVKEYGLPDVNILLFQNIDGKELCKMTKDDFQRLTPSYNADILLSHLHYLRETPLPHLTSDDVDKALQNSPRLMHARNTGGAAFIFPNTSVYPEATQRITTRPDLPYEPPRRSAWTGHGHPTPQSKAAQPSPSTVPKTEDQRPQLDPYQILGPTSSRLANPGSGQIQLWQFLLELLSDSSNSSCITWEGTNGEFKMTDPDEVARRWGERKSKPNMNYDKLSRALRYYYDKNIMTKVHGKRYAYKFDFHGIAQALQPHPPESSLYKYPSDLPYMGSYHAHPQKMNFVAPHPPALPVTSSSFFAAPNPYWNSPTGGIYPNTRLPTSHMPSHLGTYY
The conditions noted are these: protein: recombinant; tags: N-terminal GST; dsDNA, one strand shown. Summed up: as §1

Assay [5] has as its target ELF1 (Homo sapiens, UniProt P32519 1-619). The conditions noted are these: protein: recombinant; tags: N-terminal GST; dsDNA, one strand shown. The gist of the method:
as §1

Assay [6] concerns the target T5, EHF (Homo sapiens, UniProt Q9NZC4 1-300).
T5 sequence: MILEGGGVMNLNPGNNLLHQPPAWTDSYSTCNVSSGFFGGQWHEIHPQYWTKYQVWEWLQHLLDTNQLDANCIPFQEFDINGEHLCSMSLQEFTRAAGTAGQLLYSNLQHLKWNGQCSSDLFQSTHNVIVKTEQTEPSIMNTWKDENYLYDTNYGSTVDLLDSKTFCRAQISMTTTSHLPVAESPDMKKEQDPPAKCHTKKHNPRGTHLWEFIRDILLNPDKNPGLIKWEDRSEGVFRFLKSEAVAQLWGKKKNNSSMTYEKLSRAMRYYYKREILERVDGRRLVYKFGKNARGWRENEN
The conditions noted are these: protein: recombinant; tags: N-terminal GST; dsDNA, one strand shown. The gist of the method:
as §1

Assay [7] concerns the target SPI1 (Homo sapiens, UniProt P17947 1-270). The conditions noted are these: protein: recombinant; tags: N-terminal GST; dsDNA, one strand shown. The gist of the method:
as §1

Assay [8] has as its target SPIB (Homo sapiens, UniProt Q01892 1-262). The conditions noted are these: protein: recombinant; tags: N-terminal GST; dsDNA, one strand shown. The gist of the method:
as §1

Assay [9] concerns the target T6, ELK3 (Homo sapiens, UniProt P41970 1-407).
T6 sequence: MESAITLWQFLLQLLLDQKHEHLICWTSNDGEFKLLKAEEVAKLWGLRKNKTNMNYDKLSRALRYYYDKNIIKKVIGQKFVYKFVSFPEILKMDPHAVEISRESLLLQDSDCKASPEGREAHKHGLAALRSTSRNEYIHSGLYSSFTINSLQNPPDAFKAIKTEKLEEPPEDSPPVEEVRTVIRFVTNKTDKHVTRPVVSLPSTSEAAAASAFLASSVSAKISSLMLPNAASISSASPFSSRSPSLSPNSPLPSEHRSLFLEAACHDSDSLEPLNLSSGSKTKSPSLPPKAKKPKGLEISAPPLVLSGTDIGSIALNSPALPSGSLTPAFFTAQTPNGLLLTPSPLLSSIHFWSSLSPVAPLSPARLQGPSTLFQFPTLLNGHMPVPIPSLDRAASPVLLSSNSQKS
The conditions noted are these: protein: recombinant; tags: N-terminal GST; dsDNA, one strand shown. Summed up:
as §1

Assay [10] has as its target T7, FEV (Homo sapiens, UniProt Q99581 1-238).
T7 sequence: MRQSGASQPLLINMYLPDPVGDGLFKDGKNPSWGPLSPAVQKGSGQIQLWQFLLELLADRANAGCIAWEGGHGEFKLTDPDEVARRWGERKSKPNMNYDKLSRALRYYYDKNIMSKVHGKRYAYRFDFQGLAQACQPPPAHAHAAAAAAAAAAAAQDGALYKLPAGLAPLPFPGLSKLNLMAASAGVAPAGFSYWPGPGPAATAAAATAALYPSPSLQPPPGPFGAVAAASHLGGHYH
Conditions: protein: recombinant; tags: N-terminal GST; dsDNA, one strand shown. Summed up: as §1

For assay [11], the target named is ETV5 (Homo sapiens, UniProt P41161 1-510). Conditions: protein: recombinant; tags: N-terminal GST; dsDNA, one strand shown. The gist of the method:
as §1

Assay [12] deals with HSF1 (Homo sapiens, UniProt Q00613 1-529). The conditions noted are these: protein: recombinant; tags: N-terminal GST; chain copies: 3; dsDNA, one strand shown. The gist of the method:
as §1

Assay [13] concerns the target ELF4 (Homo sapiens, UniProt Q99607 1-663). The conditions noted are these: protein: recombinant; tags: N-terminal GST; dsDNA, one strand shown. Summed up: as §1
Assay [14] has as its target T8, ELK4 (Homo sapiens, UniProt P28324-2 1-405).
T8 sequence: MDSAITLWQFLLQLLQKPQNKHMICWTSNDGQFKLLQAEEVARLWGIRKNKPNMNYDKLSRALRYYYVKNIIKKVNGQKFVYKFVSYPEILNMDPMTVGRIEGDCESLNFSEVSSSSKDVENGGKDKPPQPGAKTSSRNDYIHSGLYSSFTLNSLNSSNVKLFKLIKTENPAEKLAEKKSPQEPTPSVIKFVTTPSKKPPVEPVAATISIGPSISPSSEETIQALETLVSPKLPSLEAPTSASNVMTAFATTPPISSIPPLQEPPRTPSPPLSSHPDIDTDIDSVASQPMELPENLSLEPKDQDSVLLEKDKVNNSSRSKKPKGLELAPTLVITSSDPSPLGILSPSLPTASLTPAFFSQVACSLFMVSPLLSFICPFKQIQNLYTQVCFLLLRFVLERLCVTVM
Conditions: protein: recombinant; tags: N-terminal GST; dsDNA, one strand shown. The gist of the method:
as §1

For assay [15], the target named is T9, ETV2 (Homo sapiens, UniProt O00321 1-342).
T9 sequence: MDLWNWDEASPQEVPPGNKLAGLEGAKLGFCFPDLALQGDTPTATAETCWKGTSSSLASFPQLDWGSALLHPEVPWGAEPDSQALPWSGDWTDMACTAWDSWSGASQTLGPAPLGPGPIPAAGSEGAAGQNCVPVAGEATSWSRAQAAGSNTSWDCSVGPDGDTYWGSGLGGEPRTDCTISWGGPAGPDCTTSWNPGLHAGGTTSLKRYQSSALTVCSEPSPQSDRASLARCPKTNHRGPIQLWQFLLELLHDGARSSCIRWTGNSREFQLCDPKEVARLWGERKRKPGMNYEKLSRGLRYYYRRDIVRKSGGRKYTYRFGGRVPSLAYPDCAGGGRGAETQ
The conditions noted are these: protein: recombinant; tags: N-terminal GST; dsDNA, one strand shown. Summed up: as §1

Assay [16] addresses T10, ELF3 (Homo sapiens, UniProt P78545 1-371).
T10 sequence: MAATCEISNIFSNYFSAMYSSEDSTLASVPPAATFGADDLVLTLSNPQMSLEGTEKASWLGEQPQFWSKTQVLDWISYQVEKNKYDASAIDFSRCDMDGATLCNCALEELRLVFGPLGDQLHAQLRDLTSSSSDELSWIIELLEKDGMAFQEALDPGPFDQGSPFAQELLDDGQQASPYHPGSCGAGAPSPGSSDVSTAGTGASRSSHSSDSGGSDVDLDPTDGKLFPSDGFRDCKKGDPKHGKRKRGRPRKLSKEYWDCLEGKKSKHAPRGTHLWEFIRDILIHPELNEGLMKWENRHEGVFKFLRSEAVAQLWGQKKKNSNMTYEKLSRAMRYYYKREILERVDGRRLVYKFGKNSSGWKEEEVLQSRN
The conditions noted are these: protein: recombinant; tags: N-terminal GST; dsDNA, one strand shown. The gist of the method:
as §1

The target of assay [17] is CRX (Homo sapiens, UniProt O43186 1-299). The conditions noted are these: protein: recombinant; tags: N-terminal GST; dsDNA, one strand shown. The gist of the method:
as §1

Assay [18] has as its target ETV1 (Homo sapiens, UniProt P50549 1-477). Conditions: protein: recombinant; tags: N-terminal GST; dsDNA, one strand shown. Summed up: as §1

Sequence of ETV1 (P50549 whole entry): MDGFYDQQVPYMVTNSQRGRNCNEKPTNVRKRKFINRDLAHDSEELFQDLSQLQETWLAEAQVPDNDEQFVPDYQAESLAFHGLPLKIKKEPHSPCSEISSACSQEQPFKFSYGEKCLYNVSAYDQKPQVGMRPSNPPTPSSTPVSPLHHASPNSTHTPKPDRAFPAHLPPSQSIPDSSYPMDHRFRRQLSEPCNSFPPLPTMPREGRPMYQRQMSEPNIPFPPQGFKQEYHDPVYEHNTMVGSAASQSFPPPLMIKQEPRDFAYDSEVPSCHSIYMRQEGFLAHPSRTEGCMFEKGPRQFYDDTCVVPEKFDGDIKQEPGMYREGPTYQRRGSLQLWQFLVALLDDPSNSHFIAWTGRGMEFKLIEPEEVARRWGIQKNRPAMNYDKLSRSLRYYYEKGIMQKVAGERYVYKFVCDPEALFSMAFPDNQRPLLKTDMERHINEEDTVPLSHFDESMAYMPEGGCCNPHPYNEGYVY
Sequence of HSF1 (Q00613 whole entry): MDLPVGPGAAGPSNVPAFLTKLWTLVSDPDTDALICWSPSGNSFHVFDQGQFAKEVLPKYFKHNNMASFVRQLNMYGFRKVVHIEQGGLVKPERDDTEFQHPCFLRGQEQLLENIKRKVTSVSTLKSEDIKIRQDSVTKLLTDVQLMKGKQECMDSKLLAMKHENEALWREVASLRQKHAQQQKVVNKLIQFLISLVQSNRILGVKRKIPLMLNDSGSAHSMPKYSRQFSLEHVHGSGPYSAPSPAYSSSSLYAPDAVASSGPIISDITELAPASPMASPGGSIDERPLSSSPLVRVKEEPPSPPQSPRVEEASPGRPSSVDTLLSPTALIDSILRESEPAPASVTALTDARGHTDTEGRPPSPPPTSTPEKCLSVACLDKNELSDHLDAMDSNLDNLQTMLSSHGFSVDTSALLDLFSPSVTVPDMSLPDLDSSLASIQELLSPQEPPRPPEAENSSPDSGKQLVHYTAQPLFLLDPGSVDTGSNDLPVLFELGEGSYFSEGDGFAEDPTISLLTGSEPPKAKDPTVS
Sequence of ELF1 (P32519 whole entry): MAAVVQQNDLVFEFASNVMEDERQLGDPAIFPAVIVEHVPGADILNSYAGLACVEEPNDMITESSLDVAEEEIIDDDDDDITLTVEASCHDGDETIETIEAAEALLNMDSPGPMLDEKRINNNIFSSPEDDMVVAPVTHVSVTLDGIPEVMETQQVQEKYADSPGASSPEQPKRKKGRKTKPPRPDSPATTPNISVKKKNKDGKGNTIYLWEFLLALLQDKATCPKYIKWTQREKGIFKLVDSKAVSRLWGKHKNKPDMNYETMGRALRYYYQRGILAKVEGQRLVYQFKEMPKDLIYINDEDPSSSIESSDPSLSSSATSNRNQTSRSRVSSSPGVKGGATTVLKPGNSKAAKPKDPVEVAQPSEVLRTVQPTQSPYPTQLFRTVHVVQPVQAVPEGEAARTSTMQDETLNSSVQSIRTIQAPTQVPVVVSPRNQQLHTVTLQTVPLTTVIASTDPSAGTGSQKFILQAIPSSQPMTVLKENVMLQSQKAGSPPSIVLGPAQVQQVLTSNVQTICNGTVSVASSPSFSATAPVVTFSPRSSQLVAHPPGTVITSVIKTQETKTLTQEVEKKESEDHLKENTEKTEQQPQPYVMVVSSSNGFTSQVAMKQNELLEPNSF
Sequence of SPIB (Q01892 whole entry): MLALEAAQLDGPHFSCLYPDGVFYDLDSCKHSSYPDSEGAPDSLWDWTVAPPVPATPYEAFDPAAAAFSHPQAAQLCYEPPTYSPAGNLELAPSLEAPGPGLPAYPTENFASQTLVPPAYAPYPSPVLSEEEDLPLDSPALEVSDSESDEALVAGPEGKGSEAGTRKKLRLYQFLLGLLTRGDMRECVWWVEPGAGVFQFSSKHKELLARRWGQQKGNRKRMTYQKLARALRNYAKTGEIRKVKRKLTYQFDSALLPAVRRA
Sequence of CRX (O43186 whole entry): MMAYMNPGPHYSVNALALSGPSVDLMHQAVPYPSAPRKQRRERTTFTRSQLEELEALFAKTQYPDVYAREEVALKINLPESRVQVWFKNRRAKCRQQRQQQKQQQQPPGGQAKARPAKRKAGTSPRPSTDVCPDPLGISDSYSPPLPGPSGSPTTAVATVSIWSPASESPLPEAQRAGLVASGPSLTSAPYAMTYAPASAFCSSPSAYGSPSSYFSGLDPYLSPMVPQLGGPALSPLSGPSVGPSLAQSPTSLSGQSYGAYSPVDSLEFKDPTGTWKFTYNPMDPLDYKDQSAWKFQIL
Sequence of ELF4 (Q99607 whole entry): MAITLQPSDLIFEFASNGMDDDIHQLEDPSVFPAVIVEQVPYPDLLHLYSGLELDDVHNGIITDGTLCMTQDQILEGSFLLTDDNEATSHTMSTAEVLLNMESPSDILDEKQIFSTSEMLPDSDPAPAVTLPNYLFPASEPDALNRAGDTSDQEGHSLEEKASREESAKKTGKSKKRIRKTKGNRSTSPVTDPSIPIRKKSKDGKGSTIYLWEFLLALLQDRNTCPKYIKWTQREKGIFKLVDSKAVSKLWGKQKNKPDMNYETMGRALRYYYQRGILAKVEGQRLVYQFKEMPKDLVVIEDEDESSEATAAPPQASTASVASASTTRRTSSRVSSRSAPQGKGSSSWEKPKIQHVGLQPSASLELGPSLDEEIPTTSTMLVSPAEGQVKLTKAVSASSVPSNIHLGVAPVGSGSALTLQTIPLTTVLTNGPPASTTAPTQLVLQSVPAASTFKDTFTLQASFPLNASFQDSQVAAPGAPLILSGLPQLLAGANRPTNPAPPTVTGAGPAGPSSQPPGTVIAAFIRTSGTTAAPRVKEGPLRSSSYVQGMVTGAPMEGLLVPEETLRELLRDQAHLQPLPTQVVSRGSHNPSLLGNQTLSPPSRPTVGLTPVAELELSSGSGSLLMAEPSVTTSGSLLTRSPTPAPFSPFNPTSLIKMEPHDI
Sequence of ETV5 (P41161 whole entry): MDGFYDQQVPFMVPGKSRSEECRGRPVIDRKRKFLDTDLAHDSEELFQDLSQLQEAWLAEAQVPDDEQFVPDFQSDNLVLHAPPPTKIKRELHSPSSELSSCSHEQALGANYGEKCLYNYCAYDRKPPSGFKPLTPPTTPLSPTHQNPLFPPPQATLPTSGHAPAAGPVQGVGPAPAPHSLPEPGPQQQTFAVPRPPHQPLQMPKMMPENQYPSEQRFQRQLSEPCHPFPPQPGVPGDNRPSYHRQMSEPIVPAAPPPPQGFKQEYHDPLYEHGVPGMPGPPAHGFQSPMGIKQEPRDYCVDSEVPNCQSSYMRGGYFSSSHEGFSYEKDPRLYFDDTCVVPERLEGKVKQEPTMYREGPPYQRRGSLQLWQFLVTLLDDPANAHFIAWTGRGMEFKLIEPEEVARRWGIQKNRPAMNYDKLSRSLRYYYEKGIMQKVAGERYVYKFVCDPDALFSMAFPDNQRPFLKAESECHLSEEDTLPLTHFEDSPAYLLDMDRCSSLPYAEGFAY

TAAAGA: the binding signal was 1.11 fold enrichment (6-mer frequency, TF over GST control) in assay [1]; 1.04 fold enrichment (6-mer frequency, TF over GST control) in assay [2]; 1.14 fold enrichment (6-mer frequency, TF over GST control) in [3]; 1.14 fold enrichment (6-mer frequency, TF over GST control) in assay [4]; 1.14 fold enrichment (6-mer frequency, TF over GST control) in assay [5]; 1.07 fold enrichment (6-mer frequency, TF over GST control) in assay [6]. Further, the binding signal in assay [7] is 1.12 fold enrichment (6-mer frequency, TF over GST control); in assay [8] it was 1.11 fold enrichment (6-mer frequency, TF over GST control); in [9], 1.07 fold enrichment (6-mer frequency, TF over GST control); in assay [10] it was 1.09 fold enrichment (6-mer frequency, TF over GST control); in assay [11], 1.07 fold enrichment (6-mer frequency, TF over GST control); in [12], 1.56 fold enrichment (6-mer frequency, TF over GST control). Moreover, the binding signal in [13] is 1.07 fold enrichment (6-mer frequency, TF over GST control); in assay [14] it was 1.11 fold enrichment (6-mer frequency, TF over GST control); in [15], 1.13 fold enrichment (6-mer frequency, TF over GST control); in [16], 1.2 fold enrichment (6-mer frequency, TF over GST control); in assay [17], 1.85 fold enrichment (6-mer frequency, TF over GST control); in [18] it was 1.11 fold enrichment (6-mer frequency, TF over GST control).
